An excerpt weighted towards active compounds, which were near 2.5% of everything screened.
ULK1 inh – inhibitors of human ULK1 kinase. AlphaScreen Atg13 phosphorylation by ULK1, luminescence. inhibition, % at 5.96 µM. 1.9% of 30,000 active; in the data active = inhibition above about 43%
ASK1 primary – human ASK1 kinase inhibition, primary screen. AID 1159602. AlphaScreen MKK6 phosphorylation by ASK1, luminescence. inhibition, % at 7.44 µM. 0.99% of 22,000 active; in the data active = inhibition above about 35%
AlphaScreen intf – interferes with AlphaScreen TruHits signal in ASK1 counter-screen. shares compounds with ASK1 primary. AlphaScreen TruHits beads, signal interference counterscreen. IC50, µM. 20% of 220 active. AID 1159604;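 active = IC50 of 10 µM or lower in the counterscreen; inactive = IC50 above 10 µM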;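 also: loss of AlphaScreen light from TruHits beads alone with no ASK1 enzyme present; potency of signal reduction so a low IC50 flags an assay artifact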
A number is an active result; - = inactive; . = no result shown.

SMILES	ULK1 inh	ASK1 primary	AlphaScreen intf
COc1cc2nc(Nc3nccc4ccccc34)nc(Nc3ccc(N4CCOCC4)cc3)c2cc1OC	-	36	-
Cc1cc(Nc2ccccc2)nc(Nc2ccc(N3CCOCC3)cc2)n1	-	-	.
Cc1cnc(NCCN2CCOCC2)nc1NCCO	-	-	.
COc1ccc2c3c(c(=O)oc2c1)CN(C(=O)c1cccc(C(F)(F)F)c1)CC3	-	.	.
Nc1nc(Nc2ccccc2)nc2c1ncn2-c1ccsc1	-	-	.
CC(C)n1cnc2c(Nc3ccc(N4CCOCC4)cc3)nc(N3CCN(c4ccccn4)CC3)nc21	-	36	-
c1cc(Nc2ccc3c(c2)OCO3)nc(Nc2ccc(N3CCOCC3)cc2)n1	-	48	-
Nc1nc(Nc2ccc(N3CCOCC3)cc2)cc(Nc2ccc3c(c2)OCO3)n1	-	37	-
c1ccc(CN2CCC(Nc3nc(Nc4ccc(N5CCOCC5)cc4)nc4nc[nH]c34)CC2)cc1	-	36	-
Cc1cc(NCCc2ccc(O)cc2)nc(Nc2ccccc2)n1	-	-	.
O=C(NCc1ccccc1)c1cccc(Nc2ccc(-n3ccnc3)cc2)n1	-	-	.
CN(C)c1cccc(Nc2ccc(-n3cc(CC(=O)Nc4ccc(N5CCOCC5)cc4)c4ccccc43)nn2)c1	-	44	-
CC(C)n1cnc2c(Nc3ccccc3)nc(Nc3ccc(N4CCOCC4)cc3)nc21	-	47	-
CCCNc1nc(Nc2ccc(N3CCOCC3)cc2)nc2c1ncn2C1CCCCC1	-	50.8	-
Cc1noc(C)c1-c1ncc(C(=O)NC2CC2)s1	-	-	.
O=C1CCCN1CCCNc1nc(Nc2ccc(-n3ccnc3)cc2)nc2c1ncn2-c1ccsc1	-	47.2	-
Cc1cncc2cccc(N3CCN(C(=O)[C@H](C)O)CC3)c12	-	-	.
CN(C)c1cccc(Nc2ccc(-n3cc(CC(=O)Nc4ccc5c(c4)OCO5)c4ccccc43)nn2)c1	-	43	-
FC(F)(F)c1ccc(Nc2nccc(Nc3ccc4c(c3)OCO4)n2)cc1	-	-	.
COc1cc(N2CCOCC2)ccc1Nc1cc(Nc2ccccn2)c(C(F)(F)F)cn1	-	-	.
Cc1ncc(COP(=O)(O)O)c(C=O)c1O	-	.	.
COc1cc2nc(Nc3ccccn3)nc(Nc3ccc(N4CCOCC4)cc3)c2cc1OC	-	-	.
CC(C)N(CCNC(=O)c1cnc(Nc2ccc(N3CCOCC3)cc2)s1)C(C)C	-	-	.
COc1cc(NC(=O)c2csc(N3CCN(c4ccccn4)CC3)n2)cc(OC)c1OC	-	-	.
CC(C)n1c(-c2ccc(C(N)=O)cc2)nc2c(NCc3cccc(C(F)(F)F)c3)ncnc21	-	-	.
SMILES	ULK1 inh	ASK1 primary	AlphaScreen intf
COc1ccc(CCNc2ccnc(Nc3ccc(N4CCOCC4)cc3)n2)cc1	-	43	-
CC(C)N(CCNC(=O)c1cncc(-c2ccc(C(=O)NC3CC3)cc2)c1)C(C)C	-	-	.
CN(C)c1cccc(Nc2nccc(NCc3cccc(C(F)(F)F)c3)n2)c1	-	43	-
COc1ccc(CCNc2nc(NC3CCN(Cc4ccccc4)CC3)nc3c2ncn3Cc2ccc(C(F)(F)F)cc2)cc1	-	-	.
O=C(NCCOc1ccccc1)c1cnc(-c2ccccc2)s1	-	-	.
COc1ccc(-c2ncc(C)c(Nc3ccc(N4CCOCC4)cc3)n2)cn1	-	-	.
COc1ccccc1NC(=O)C1=C(C)NC(SC)=C(C#N)C1c1ccc(C)o1 (stereo not given)	-	.	.
Cc1cncc2c(S(=O)(=O)N3CC[C@H](NC(=O)c4ccc(Br)cc4Cl)C3)cccc12	-	-	.
COc1cc(Nc2cc(Nc3cccc(N(C)C)c3)ncn2)cc(OC)c1OC	-	-	.
Cn1cc(-c2nc(Nc3ccc(-n4cnc(N5CCOCC5)n4)cc3)ncc2F)cn1	-	-	.
NC(=O)c1cccc(-c2cccs2)n1	-	-	.
CCN(CC)C(=O)C1CCCN(c2ccc(-n3cc(CC(=O)NC4CCN(Cc5ccccc5)CC4)c4ccccc43)nn2)C1 (stereo not given)	-	-	.
Cc1cc(NCc2cccc(C(F)(F)F)c2)nc(Nc2cccc(N(C)C)c2)n1	-	40	-
c1ccc(Nc2nc(NC3CC3)c3[nH]cnc3n2)nc1	-	-	.
FC(F)(F)c1ccc(Cn2cnc3c(NCc4cccc(C(F)(F)F)c4)nc(-c4ccc(N5CCOCC5)nc4)nc32)cc1	-	-	.
Cn1cnc(-c2ccccc2Nc2nc(Nc3ccc(N4CCOCC4)cc3)ncc2Cl)n1	-	-	.
OCCNc1nc(Nc2ccc3ncccc3c2)nc2c1ncn2Cc1ccc(C(F)(F)F)cc1	-	-	.
COc1nc(NCCc2ccc(O)cc2)nc(-c2ccc(C(N)=O)cc2)n1	-	-	.
O=C(N/N=C/c1ccc(O)cc1O)c1ccc(-c2ccccc2)cc1	-	.	.
